Screening data deposited in PubChem by National Center for Advancing Translational Sciences (NCATS).
This is a sample that favours compounds with a hit; in the whole collection about 10% have one here.
12-hLO inh: 12-hLO (ALOX12) enzyme inhibition; hit rate 0.12% among 150,000; P18054; Potency, µM (series often up to 57.1 µM), actives largely listed as inhibitors; purified 12-hLO, xylenol orange hydroperoxide absorbance; active = well fitted inhibition curve with a large enough effect; inconclusive = small, poorly fitted or top-dose-only effect; also: nearly all actives have a fitted effect of over 55% in size
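Hydroperoxide formation by human 12-lipoxygenase from 40 uM arachidonic acid was followed colorimetrically via ferric-xylenol orange complex, using the 573/405 nm absorbance ratio. Enzyme concentration was 150 nM, with 30 min reaction at room temperature.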
LMNA splice mod: LMNA splicing modulation; HeLa LMNA splicing GFP/RFP minigene ratio, 48 h; Potency, µM (doses to about 46.1 µM), hits mostly inhibitors; hit rate 0.01% among 200,000; AID 1487; active = well fitted inhibition curve with a large enough effect in the signal ratio, with a control signal flat, not every such curve was filed as active; inconclusive = small, poorly fitted or top-dose-only effect, or effect the other way, or a change in a side signal; the % refers to the signal ratio
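S3 HeLa stable clones carrying a lamin A-EGFP splicing minigene plus DsRed2 were seeded at 600 cells/well in Opti-MEM with 2% FBS, pin-dosed and incubated 48 h at 37°C. Acumen cytometry (488 nm) gave the GFP/RFP total-intensity ratio.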
ALDH1A1 inh: inhibitors of human aldehyde dehydrogenase 1A1. hit rate 7.3% among 220,000. P00352. Purified ALDH1A1, NADH fluorescence, propionaldehyde substrate. AID 1030. Potency, µM (doses to about 75.3 µM), actives largely listed as inhibitors
PNC assembly inh: inhibitors of perinucleolar compartment assembly; PC3M PTB-GFP, PNC prevalence imaging, 16 h; stronger effect = lower value; AID 2417; hit rate 3.1% among 140,000; activity change (PNC), negative = inhibition, % at 10 µM;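 active = readout at or below -70, meaning at least 70% loss of cells showing the perinucleolar compartment, a nuclear body marking cancer cells; inconclusive = readout between -30 and a set limit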
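Read-out is percentage of cells bearing a perinucleolar compartment, from automated 20x imaging of fixed, Hoechst-stained PC3M PTB-GFP cells. Cells were seeded 4 h, then exposed 16 h to compound (23 nl of library stock) in duplicate plates.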
HPGD inh: HPGD (human) dehydrogenase inhibition. hit rate 4.3% among 150,000. Potency, µM, most hits filed as inhibitors. AID 894. P15428. purified HPGD, NADH fluorescence kinetic, PGE2 substrate
Target sequence (P15428 whole entry, looked up): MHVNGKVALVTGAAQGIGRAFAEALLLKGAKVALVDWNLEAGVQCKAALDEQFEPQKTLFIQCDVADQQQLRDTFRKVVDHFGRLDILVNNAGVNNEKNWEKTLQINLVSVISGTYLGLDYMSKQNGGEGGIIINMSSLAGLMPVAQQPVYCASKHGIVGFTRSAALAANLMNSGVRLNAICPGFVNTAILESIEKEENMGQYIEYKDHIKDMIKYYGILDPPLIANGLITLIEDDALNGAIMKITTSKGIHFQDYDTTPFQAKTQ
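20 nM HPGD preincubated 15 min at room temperature with compound in 50 mM Tris-HCl pH 8, 0.01% Tween 20. Started with 1 mM NAD+ and 30 uM prostaglandin E2; NADH fluorescence (360/450 nm) read 5 times over 30-s intervals, last minus first.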
Of the large screens only hits and unclear results are named; the others gave an inactive call; ! = not confirmed by another sample. Unless noted, calls follow the shape of the dose curve; as a rule, active = well fitted inhibition curve with a large enough effect (not every such curve was filed as active); inconclusive = small, poorly fitted or top-dose-only effect, or another doubt; inactive = no such curve, though single readings can be large or run the other way.

Brc1ccc(-c2nnc3sc(CN4CCC5(CC4)OCCO5)cn23)cc1	HPGD inh inconclusive
CCOc1ccccc1CNC(=O)CN1C(=O)c2cccnc2Oc2ccc(C)cc21	none (no result: 12-hLO inh, ALDH1A1 inh, PNC assembly inh, HPGD inh)
C/C(Cc1ccccc1)=N/NC(=O)CCCC(=O)N/N=C(/C)Cc1ccccc1	none (no result: 12-hLO inh, LMNA splice mod, PNC assembly inh, HPGD inh)
Cn1cccc1CC(=O)N/N=C/C=C/c1ccco1	PNC assembly inh inconclusive, HPGD inh 16µM
CC(C)C(c1nnnn1C1CCCCC1)N1CCc2ccccc2C1 (centres undefined)	ALDH1A1 inh 25µM
CC1(C)CCC[C@]2(C)C3CC(=O)O[C@@]3(C)CC[C@H]12 (some centres undefined)	ALDH1A1 inh 20µM (no result: LMNA splice mod, PNC assembly inh)
COC(=O)c1c(C)n(-c2ccccc2)c2ccc(O)cc12	HPGD inh inconclusive
CCc1ccc2[nH]c(=O)c(C(c3nnnn3CCOC)N3CCN(c4ccc(F)cc4)CC3)cc2c1 (centres undefined)	ALDH1A1 inh inconclusive, PNC assembly inh inconclusive
CCN(CC)S(=O)(=O)c1cccc(S(=O)(=O)N2CCCCC2)c1	ALDH1A1 inh 3.5µM, PNC assembly inh inconclusive
COc1ccccc1N1CCN(c2nc(C)nc3c2oc2ccccc23)CC1	LMNA splice mod inconclusive, ALDH1A1 inh inconclusive, PNC assembly inh -102, HPGD inh inconclusive
O=C1Nc2ccccc2C(O)(C(=O)NCc2ccco2)N1c1ccc(Cl)c(Cl)c1 (centres undefined)	ALDH1A1 inh 25.1µM
Cc1cc(C)cc(NC(=O)c2ccccc2CC[N+](=O)[O-])c1	ALDH1A1 inh 2.8µM
Cc1ccc(/C=C/C(=O)Nc2ncc(C)s2)o1	ALDH1A1 inh inconclusive
O=C(OCc1ccccc1)[C@@H]1COC(c2ccc(Br)cc2)=N1	none (no result: LMNA splice mod, PNC assembly inh)
O=C1c2ccccc2C(O)(Cc2ccccc2)N1C1CCCCC1 (centres undefined)	ALDH1A1 inh 22µM, PNC assembly inh inconclusive
COc1ccc(-c2ccc(=O)n(CC(=O)Nc3ccc(N(C)C)cc3)n2)cc1	none (no result: 12-hLO inh, ALDH1A1 inh, PNC assembly inh, HPGD inh)
COc1ccccc1CNc1nc(-c2ccco2)nn1C(=O)c1ccccc1[N+](=O)[O-]	none (no result: 12-hLO inh, ALDH1A1 inh, PNC assembly inh, HPGD inh)
CSC1=NSC2=NC(=O)/C(=C\c3coc4ccccc4c3=O)C(=N)N12	ALDH1A1 inh inconclusive, PNC assembly inh inconclusive, HPGD inh 32µM
COc1ccc(N2CCN(C(=O)CCc3ccc(S(=O)(=O)NCC(C)C)cc3)CC2)cc1	LMNA splice mod inconclusive, ALDH1A1 inh 12.6µM, PNC assembly inh inconclusive
CCOC(=O)/C(C#N)=N/Nc1c(C)n(C)n(-c2ccccc2)c1=O	ALDH1A1 inh 7.9µM (no result: 12-hLO inh, PNC assembly inh, HPGD inh)
Cc1nn(C(=O)c2ccc(Cl)cc2)c(C)c1S(=O)(=O)N1CCCCCC1	none (no result: 12-hLO inh, ALDH1A1 inh, PNC assembly inh, HPGD inh)
O=C(O)Cc1sc(Nc2ccc(Cl)cc2)nc1-c1cccs1	ALDH1A1 inh 1µM (no result: 12-hLO inh, PNC assembly inh, HPGD inh)
CCn1nnnc1SCC(=O)N1c2ccccc2Sc2ccccc21	ALDH1A1 inh 13µM
Cn1c(=O)[nH]c(=O)c2c1nc(NCCCn1ccnc1)n2Cc1ccccc1	PNC assembly inh -102.3
CN(Cc1ccc(Cl)s1)C(=O)CCl	ALDH1A1 inh 0.35µM (no result: 12-hLO inh, PNC assembly inh, HPGD inh)
CC(C)N(C(=O)CSc1nnc(NC(=O)C2CCC2)s1)C(C)C	PNC assembly inh -102
COc1ccc(OC)c(NC(=O)CCCN2C(=O)C3C4C=CC(C4)C3C2=O)c1 (centres undefined)	ALDH1A1 inh inconclusive
O=C(NCc1ccccc1Cl)C(=O)NCC(c1ccco1)S(=O)(=O)c1cccs1 (centres undefined)	none (no result: 12-hLO inh, ALDH1A1 inh, PNC assembly inh, HPGD inh)
CCOc1cc(NC(=S)NCC2CCCO2)c(OCC)cc1NC(=O)c1ccccc1C (centres undefined)	12-hLO inh inconclusive
COc1cccc(C2C3(C#N)C(N)=NC(OC)(OC)C23C#N)c1 (centres undefined)	none
CCOC(=O)c1sc(NC(=O)CSc2nc3c(c(=O)n2-c2ccc(C)cc2)SCC3)c(C(=O)OCC)c1C	LMNA splice mod inconclusive, ALDH1A1 inh 9.46µM
CC1(N)CCC(C(C)(C)N)CC1 (centres undefined)	ALDH1A1 inh inconclusive (no result: LMNA splice mod, PNC assembly inh)
COc1ccc(N2CCN(C(=O)CCNS(=O)(=O)c3ccc4c(c3)CCC(=O)N4)CC2)cc1	ALDH1A1 inh inconclusive
O=C(c1cn(-c2ccccc2)nc1-c1cccs1)N1CCN(c2ccccc2)CC1	LMNA splice mod inconclusive, ALDH1A1 inh inconclusive, PNC assembly inh -83
O=C(NC1CCCC1)c1cnn(-c2ccc(F)cc2F)c1C1CCNCC1	none (no result: 12-hLO inh, ALDH1A1 inh, PNC assembly inh, HPGD inh)
COCCNC(=O)c1nn(-c2ccc(C)cc2)c(=O)n(C)c1=O	none (no result: 12-hLO inh, ALDH1A1 inh, PNC assembly inh, HPGD inh)
Cc1ccc(-n2ncc(C(=O)Nc3ccc4c(c3)OCCO4)c2C2CCN(C(=O)OC(C)(C)C)CC2)cc1C	none (no result: 12-hLO inh, ALDH1A1 inh, PNC assembly inh, HPGD inh)
C[C@@H](C(=O)N[C@@H](CO)Cc1ccccc1)[C@@H]1C[C@@]1(C)[C@@H](NC(=O)OCc1ccccc1)c1ccccc1	none (no result: LMNA splice mod, PNC assembly inh)
CC(C)c1ccc(NC(=O)CSC2=Nc3ccccc3C3=NC(CC(=O)NCc4ccc(F)cc4)C(=O)N23)cc1 (centres undefined)	none (no result: 12-hLO inh, ALDH1A1 inh, PNC assembly inh, HPGD inh)
O=C(NCCc1ccccc1)C1CCN(C(=O)c2sccc2-n2cccc2)CC1	ALDH1A1 inh 4µM, PNC assembly inh inconclusive
COc1cccc(-c2ccc(=O)n(CC(=O)Nc3ccc(C(=O)N4CCCC4)cc3)n2)c1	ALDH1A1 inh inconclusive, HPGD inh 13µM
CSc1nc(-c2ccc(C)cc2)nc(C(Cl)Cl)n1	LMNA splice mod inconclusive, PNC assembly inh -106
COc1ccc(COC(=O)N/N=C2/C[C@@H](O)[C@@H](O)[C@@H]3[C@@H]4C(=O)N(C5CCCCC5)C(=O)[C@H]4CC[C@@H]23)cc1	none (no result: 12-hLO inh, LMNA splice mod, PNC assembly inh, HPGD inh)
C[C@@](N)(C(=O)O)c1ccc(P(=O)(O)O)cc1	none (no result: LMNA splice mod, PNC assembly inh)
O=C(CNS(=O)(=O)c1cccc2nsnc12)NC1CCCCC1	PNC assembly inh -111
Cc1nn(CC(=O)Nc2ccc(C(=O)N3CCCC3)cc2)c(=O)c2ccccc12	HPGD inh 14µM
COc1ccc(Cn2nnc3c(=O)[nH]c(C(=O)NCCc4ccc(F)cc4)nc32)cc1OC	HPGD inh 3.2µM
CC(=O)Nc1ccc(S(=O)(=O)N(CC(=O)O)Cc2ccccc2)cc1	none
CC(C)NS(=O)(=O)c1ccc(CCC(=O)N2CCc3ccccc3C2)cc1	none (no result: 12-hLO inh, LMNA splice mod, PNC assembly inh, HPGD inh)
COc1ccc(S(=O)(=O)NCC(c2ccco2)N2CCN(c3ccccc3F)CC2)cc1C (centres undefined)	none (no result: 12-hLO inh, ALDH1A1 inh, PNC assembly inh, HPGD inh)
